Assay results as given in PubChem BioAssay (EPA / NIEHS).
Records with an inconclusive call do not appear. Active and inactive are the calls of the source. The calls were made as follows, unless noted: active = hit-call score of the fitted dose curve at least 0.9, where 1 is the maximum; inactive = score below 0.9. Peptide text beside a SMILES is read from it.

Key:
[1] = target: Nuclear respiratory factor 1 (Homo sapiens) (UniProt Q16656); assay: ATG_NRF1_CIS: Attagene CIS-FACTORIAL HepG2 Assay for human Nuclear Respiratory Factor 1 (NRF1) Orphan Gene (AID 2282987); conditions: HepG2 NRF1 cis-element reporter, Attagene multiplex; actives raise or lower the signal
Chain of Nuclear respiratory factor 1 (Homo sapiens) (Q16656 whole entry, looked up): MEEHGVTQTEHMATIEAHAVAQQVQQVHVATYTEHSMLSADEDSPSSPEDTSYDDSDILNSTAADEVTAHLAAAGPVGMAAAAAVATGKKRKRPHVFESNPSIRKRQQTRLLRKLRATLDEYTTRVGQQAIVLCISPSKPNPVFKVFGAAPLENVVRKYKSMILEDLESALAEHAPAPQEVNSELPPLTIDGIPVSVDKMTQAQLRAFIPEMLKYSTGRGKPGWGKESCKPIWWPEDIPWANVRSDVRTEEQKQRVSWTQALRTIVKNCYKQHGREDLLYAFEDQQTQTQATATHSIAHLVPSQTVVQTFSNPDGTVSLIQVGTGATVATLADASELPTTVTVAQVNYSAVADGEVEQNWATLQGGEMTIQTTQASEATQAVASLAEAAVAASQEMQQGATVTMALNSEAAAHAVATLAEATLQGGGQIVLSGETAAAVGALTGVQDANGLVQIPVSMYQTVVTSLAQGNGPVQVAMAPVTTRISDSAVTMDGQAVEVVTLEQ
Summary of the method: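 Reporter mRNA induction or loss in HepG2 cells after 24 h dosing; cis-regulated reporter constructs report endogenous transcription-factor activity. Quantified by RT-PCR/capillary electrophoresis fluorescence, DMSO-referenced.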

[2] = ATG_NFI_CIS: Attagene CIS-FACTORIAL HepG2 Assay for human Nuclear Factor I (NFI) (AID 2282989); conditions: HepG2 cis-regulatory reporter, NFI response element transcription; actives raise or lower the signal
Summary of the method: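 HepG2 cells transiently transfected with cis-element-driven multiplexed reporter transcription units, dosed for 24 h. Reporter mRNA quantified by RT-PCR, fluorescent labelling, HpaI digestion and capillary electrophoresis; bidirectional fit versus DMSO baseline.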

[3] = target: Myc proto-oncogene protein (Homo sapiens) (UniProt P01106); assay: ATG_Myc_CIS: Attagene CIS-FACTORIAL HepG2 Assay for human Myelocytomatosis (Myc) Proto-Oncogene Transcription Factor (AID 2282990); conditions: HepG2, Attagene cis-reporter transcription factor activity; actives raise or lower the signal
Chain of Myc proto-oncogene protein (Homo sapiens) (P01106 whole entry, looked up, the tested form may be a part): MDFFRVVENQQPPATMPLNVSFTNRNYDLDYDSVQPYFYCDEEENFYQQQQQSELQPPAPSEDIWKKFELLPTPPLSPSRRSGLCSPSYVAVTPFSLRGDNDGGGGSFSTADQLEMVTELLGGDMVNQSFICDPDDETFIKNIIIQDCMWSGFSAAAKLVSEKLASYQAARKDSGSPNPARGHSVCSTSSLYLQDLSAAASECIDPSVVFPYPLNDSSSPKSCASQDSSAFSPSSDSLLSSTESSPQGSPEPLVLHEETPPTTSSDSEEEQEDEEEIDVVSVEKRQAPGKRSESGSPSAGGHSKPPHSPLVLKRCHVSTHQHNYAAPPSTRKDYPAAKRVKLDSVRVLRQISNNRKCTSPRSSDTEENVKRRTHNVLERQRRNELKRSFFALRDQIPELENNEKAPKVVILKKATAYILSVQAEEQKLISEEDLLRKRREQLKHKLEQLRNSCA
Summary of the method: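 Read-out: fluorescent reporter mRNA fragments resolved by capillary electrophoresis after RT-PCR. Human HepG2 liver cells carried transfected cis-element reporter units and were dosed for 24 h. Gain or loss of signal fitted relative to DMSO baseline.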

[4] = ATG_NF_kB_CIS: Attagene CIS-FACTORIAL HepG2 Assay for human Nuclear Factor Kappa B (NF-kB) (AID 2282991); conditions: HepG2 Attagene cis-factorial NF-kB reporter mRNA; actives raise or lower the signal
Summary of the method: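 DMSO served as negative control and baseline for bidirectional curve fitting. Transiently transfected HepG2 cells were dosed for 24 h, then reporter transcripts were measured by RT-PCR with capillary electrophoresis detection.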

[5] = ATG_NRF2_ARE_CIS: Attagene CIS-FACTORIAL HepG2 Assay for human Nuclear Factor Erythroid 2 Related Factor 2 (NFR2) response to Antioxidant Response Elements (ARE) (AID 2282992); conditions: HepG2 Attagene ARE/NRF2 reporter, transcription factor activity; actives raise or lower the signal;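 as to AC50: reporter mRNA level measured by RT-PCR and capillary electrophoresis fluorescence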
Summary of the method: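 HepG2 cells transiently transfected with multiplexed cis-regulated reporter transcription units measure endogenous transcription factor activity. Reporter mRNA at 24 h is quantified by RT-PCR, fluorescent labelling and capillary electrophoresis, with bidirectional fitting relative to DMSO.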

[6] = ATG_Oct_MLP_CIS: Attagene CIS-FACTORIAL HepG2 Assay for human Octamer-Binding Transcription Factor (Oct) (AID 2282993); conditions: HepG2 Attagene cis-factorial Oct reporter, mRNA; actives raise or lower the signal
Summary of the method: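 HepG2 cells transiently transfected with cis-promoter-driven multiplexed reporter transcription units, dosed for 24 h. Reporter mRNA quantified by RT-PCR, fluorescent labelling, HpaI digestion and capillary electrophoresis; bidirectional fits versus DMSO baseline.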

[7] = target: Cellular tumor antigen p53 (Homo sapiens) (UniProt P04637); assay: ATG_p53_CIS: Attagene CIS-FACTORIAL HepG2 Assay for human p53 Transcription Factor (AID 2282994); conditions: HepG2 p53 cis-element reporter, Attagene mRNA; actives raise or lower the signal
Chain of Cellular tumor antigen p53 (Homo sapiens) (P04637 whole entry, looked up): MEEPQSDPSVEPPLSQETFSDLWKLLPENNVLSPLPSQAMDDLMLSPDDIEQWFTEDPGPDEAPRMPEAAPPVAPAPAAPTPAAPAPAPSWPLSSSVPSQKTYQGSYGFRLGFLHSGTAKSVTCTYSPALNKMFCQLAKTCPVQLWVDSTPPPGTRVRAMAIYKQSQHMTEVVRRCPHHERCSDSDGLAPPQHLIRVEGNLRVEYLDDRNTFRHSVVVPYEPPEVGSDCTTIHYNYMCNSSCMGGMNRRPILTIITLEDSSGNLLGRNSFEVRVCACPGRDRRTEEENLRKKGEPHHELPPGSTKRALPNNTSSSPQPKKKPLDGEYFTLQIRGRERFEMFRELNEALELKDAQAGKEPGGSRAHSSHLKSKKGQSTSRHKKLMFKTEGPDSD
Summary of the method: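 HepG2 cells transiently transfected with multiplexed cis-regulated reporter transcription units read endogenous TF activity. After 24 h compound exposure, reporter mRNA was quantified by RT-PCR, fluorescent labelling, HpaI digestion and capillary electrophoresis; bidirectional fits versus DMSO baseline.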

[8] = target: human Peroxisome Proliferator-activated Receptor alpha (PPARa), PPARA (gene 5465) (UniProt Q07869); assay: ATG_PPARa_TRANS: Attagene TRANS-FACTORIAL HepG2 Assay for human Peroxisome Proliferator-activated Receptor alpha (PPARa) (AID 2283001; active = hit-call score of the fitted dose curve at least 0.9, where 1 is the maximum)
Chain of human Peroxisome Proliferator-activated Receptor alpha (PPARa), PPARA (gene 5465) (Q07869 whole entry, looked up, the tested form may be a part): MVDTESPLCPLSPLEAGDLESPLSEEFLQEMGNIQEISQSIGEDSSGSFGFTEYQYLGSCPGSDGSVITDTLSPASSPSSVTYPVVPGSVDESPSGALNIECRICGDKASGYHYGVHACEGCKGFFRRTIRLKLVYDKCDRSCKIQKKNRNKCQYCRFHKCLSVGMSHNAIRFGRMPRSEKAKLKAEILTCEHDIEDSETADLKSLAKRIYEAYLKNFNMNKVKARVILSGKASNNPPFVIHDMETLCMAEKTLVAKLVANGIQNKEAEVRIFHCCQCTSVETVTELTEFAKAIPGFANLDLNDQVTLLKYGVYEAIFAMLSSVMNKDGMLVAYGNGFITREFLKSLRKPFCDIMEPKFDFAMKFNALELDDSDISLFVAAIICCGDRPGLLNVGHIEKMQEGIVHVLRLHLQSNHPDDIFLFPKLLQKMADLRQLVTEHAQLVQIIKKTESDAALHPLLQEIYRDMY
Summary of the method: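 HepG2 cells transiently transfected with multiplexed GAL4-UAS reporters driven by exogenous chimeric NR-Gal4 proteins; reporter mRNA measured after 24 h dosing. Read-out by RT-PCR, 6-FAM labelling, HpaI digestion and capillary electrophoresis; gain of signal versus DMSO.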

[9] = target: human Retinoic Acid Receptor beta (RARb), RARB (gene 5915) (UniProt P10826); assay: ATG_RARb_TRANS: Attagene TRANS-FACTORIAL HepG2 Assay for human Retinoic Acid Receptor beta (AID 2283004; active = hit-call score of the fitted dose curve at least 0.9, where 1 is the maximum)
Chain of human Retinoic Acid Receptor beta (RARb), RARB (gene 5915) (P10826 whole entry, looked up, the tested form may be a part): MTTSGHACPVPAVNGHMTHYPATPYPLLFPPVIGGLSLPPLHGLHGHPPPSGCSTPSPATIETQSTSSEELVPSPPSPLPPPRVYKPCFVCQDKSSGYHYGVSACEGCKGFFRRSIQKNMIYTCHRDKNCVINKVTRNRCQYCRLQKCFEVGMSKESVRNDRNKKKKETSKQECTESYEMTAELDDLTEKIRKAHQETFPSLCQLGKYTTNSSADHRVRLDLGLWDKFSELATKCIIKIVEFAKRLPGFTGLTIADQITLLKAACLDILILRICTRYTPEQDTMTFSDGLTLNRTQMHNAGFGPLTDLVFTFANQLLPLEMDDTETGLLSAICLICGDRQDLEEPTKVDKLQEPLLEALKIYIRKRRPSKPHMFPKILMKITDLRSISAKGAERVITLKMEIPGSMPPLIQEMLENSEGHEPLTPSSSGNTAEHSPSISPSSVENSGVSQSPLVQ
Summary of the method: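 Readout is reporter mRNA induction: RNA reverse-transcribed, PCR-amplified, FAM-labelled, HpaI-cut and resolved by capillary electrophoresis. Transiently transfected HepG2 cells carrying exogenous NR–Gal4 chimeras were dosed for 24 h; activity fitted upward relative to DMSO.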

[10] = target: Peroxisome proliferator-activated receptor gamma (Homo sapiens) (UniProt P37231); assay: ATG_PPARg_TRANS: Attagene TRANS-FACTORIAL HepG2 Assay for human Peroxisome Proliferator-activated Receptor-gamma (PPARg) (AID 2283007; active = hit-call score of the fitted dose curve at least 0.9, where 1 is the maximum)
Chain of Peroxisome proliferator-activated receptor gamma (Homo sapiens) (P37231 whole entry, looked up, the tested form may be a part): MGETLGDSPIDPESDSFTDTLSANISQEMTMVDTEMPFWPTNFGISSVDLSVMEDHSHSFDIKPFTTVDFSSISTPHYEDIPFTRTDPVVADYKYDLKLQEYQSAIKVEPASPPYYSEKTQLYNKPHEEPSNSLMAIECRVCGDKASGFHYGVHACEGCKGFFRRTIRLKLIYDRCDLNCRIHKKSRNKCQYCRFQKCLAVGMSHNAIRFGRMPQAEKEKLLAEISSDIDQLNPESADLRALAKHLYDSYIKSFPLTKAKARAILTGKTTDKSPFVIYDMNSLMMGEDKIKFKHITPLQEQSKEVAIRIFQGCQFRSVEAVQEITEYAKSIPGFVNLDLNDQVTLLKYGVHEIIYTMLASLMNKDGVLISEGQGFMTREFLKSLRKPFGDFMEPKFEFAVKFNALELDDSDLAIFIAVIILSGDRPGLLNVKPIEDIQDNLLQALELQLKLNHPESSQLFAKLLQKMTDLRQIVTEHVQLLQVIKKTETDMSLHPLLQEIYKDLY
Summary of the method: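 Chimeric NR-Gal4 transactivation is measured in transiently transfected HepG2 cells by reporter mRNA induction at 24 h. Detection uses RT-PCR with fluorescent labelling and capillary electrophoresis; DMSO defines baseline.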

[11] = target: human Peroxisome Proliferator-activated Receptor delta (PPARd), PPARD (gene 5467) (UniProt Q03181); assay: ATG_PPARd_TRANS: Attagene TRANS-FACTORIAL HepG2 Assay for human Peroxisome Proliferator-activated Receptor delta (PPARd) (AID 2283002; active = hit-call score of the fitted dose curve at least 0.9, where 1 is the maximum)
Chain of human Peroxisome Proliferator-activated Receptor delta (PPARd), PPARD (gene 5467) (Q03181 whole entry, looked up, the tested form may be a part): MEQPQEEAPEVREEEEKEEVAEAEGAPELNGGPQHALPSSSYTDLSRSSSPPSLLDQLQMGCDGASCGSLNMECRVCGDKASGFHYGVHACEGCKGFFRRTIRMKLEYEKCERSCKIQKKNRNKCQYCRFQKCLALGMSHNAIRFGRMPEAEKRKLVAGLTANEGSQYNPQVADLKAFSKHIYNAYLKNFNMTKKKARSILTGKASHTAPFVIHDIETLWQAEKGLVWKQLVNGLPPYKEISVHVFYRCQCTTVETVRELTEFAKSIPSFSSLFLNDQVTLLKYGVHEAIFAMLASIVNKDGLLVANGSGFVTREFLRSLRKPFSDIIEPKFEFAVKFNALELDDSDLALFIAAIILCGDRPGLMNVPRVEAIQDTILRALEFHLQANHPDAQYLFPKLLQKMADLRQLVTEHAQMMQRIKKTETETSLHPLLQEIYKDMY
Summary of the method: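 Read-out: reporter mRNA induction, quantified by fluorescent RT-PCR products resolved by capillary electrophoresis. Human HepG2 liver cells carried transiently transfected Gal4-UAS reporter constructs with chimeric NR-Gal4 fusions. Cells were dosed for 24 h; DMSO served as baseline.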

[12] = target: Nuclear receptor subfamily 1 group I member 2 (Homo sapiens) (UniProt O75469); assay: ATG_PXR_TRANS: Attagene TRANS-FACTORIAL HepG2 Assay for human Pregnane X Receptor (PXR) (AID 2283008; active = hit-call score of the fitted dose curve at least 0.9, where 1 is the maximum)
Chain of Nuclear receptor subfamily 1 group I member 2 (Homo sapiens) (O75469 whole entry, looked up, the tested form may be a part): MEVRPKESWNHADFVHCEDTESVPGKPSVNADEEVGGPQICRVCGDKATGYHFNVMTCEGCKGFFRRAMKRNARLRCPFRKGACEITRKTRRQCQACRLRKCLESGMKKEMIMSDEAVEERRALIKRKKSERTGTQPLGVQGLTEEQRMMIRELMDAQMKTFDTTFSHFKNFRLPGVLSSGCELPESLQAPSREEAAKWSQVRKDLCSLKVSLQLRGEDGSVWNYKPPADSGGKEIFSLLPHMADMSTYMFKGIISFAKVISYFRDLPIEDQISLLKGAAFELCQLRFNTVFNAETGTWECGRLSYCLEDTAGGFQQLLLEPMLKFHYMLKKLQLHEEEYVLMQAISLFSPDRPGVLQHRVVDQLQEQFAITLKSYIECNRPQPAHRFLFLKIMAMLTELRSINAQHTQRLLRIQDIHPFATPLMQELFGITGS
Summary of the method: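 HepG2 cells transiently transfected with multiple reporter units, here a PXR-GAL4 chimera driving a GAL4-UAS reporter; 24 h compound exposure. Reporter mRNA measured by RT-PCR, FAM labelling and capillary electrophoresis; gain of signal fitted against DMSO baseline.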

[13] = target: human Retinoic Acid Receptor gamma (RARg), RARG (gene 5916) (UniProt P13631); assay: ATG_RARg_TRANS: Attagene TRANS-FACTORIAL HepG2 Assay for human Retinoic Acid Receptor gamma (RARg) (AID 2283009; active = hit-call score of the fitted dose curve at least 0.9, where 1 is the maximum)
Chain of human Retinoic Acid Receptor gamma (RARg), RARG (gene 5916) (P13631 whole entry, looked up): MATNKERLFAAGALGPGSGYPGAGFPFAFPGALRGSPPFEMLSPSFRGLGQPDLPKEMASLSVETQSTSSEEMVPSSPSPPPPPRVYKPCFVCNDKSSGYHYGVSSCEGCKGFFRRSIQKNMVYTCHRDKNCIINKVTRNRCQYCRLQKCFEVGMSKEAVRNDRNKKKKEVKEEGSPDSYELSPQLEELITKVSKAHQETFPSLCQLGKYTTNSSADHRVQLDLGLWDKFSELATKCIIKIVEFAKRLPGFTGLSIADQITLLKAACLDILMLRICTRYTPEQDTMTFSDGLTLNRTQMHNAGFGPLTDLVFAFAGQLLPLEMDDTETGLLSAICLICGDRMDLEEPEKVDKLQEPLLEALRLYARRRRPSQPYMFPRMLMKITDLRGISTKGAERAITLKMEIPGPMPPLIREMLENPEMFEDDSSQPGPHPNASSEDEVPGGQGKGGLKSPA
Summary of the method: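 Transient transfection of HepG2 with multi-reporter constructs, then 24 h chemical treatment. Total RNA isolated, reverse-transcribed, PCR-amplified, fluorescently labelled and resolved by capillary electrophoresis; activity scored as mRNA induction versus DMSO.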

[14] = target: Retinoic acid receptor alpha (Homo sapiens) (UniProt P10276); assay: ATG_RARa_TRANS: Attagene TRANS-FACTORIAL HepG2 Assay for human Retinoic Acid Receptor alpha (RARa) (AID 2283005; active = hit-call score of the fitted dose curve at least 0.9, where 1 is the maximum)
Chain of Retinoic acid receptor alpha (Homo sapiens) (P10276 whole entry, looked up, the tested form may be a part): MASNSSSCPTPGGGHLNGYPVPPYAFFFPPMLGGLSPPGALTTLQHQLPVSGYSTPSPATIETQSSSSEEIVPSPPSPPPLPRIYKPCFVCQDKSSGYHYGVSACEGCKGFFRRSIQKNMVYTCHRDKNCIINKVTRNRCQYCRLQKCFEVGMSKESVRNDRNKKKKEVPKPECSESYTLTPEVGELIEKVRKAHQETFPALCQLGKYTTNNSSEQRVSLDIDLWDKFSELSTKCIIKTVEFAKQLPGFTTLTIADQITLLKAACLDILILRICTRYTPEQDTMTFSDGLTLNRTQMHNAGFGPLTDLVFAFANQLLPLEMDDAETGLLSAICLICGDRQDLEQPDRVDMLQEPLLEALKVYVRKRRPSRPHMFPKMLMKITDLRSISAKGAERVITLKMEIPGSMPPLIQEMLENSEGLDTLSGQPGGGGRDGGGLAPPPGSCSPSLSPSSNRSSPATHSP
Summary of the method: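 HepG2 transiently transfected with multiplex GAL4-UAS reporter units including a human RARa–GAL4 chimera; 24 h compound exposure. Reporter mRNA quantified by RT-PCR, 6-FAM labeling and capillary electrophoresis; gain of signal versus DMSO.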

Measured: AC50

CC(=O)CCC=C(C)C
inactive: [1] | [2] | [3] | [4] | [5] | [6] | [7] | [8] | [9]

Nc1ccnc(=O)[nH]1
inactive: [1] | [2] | [3] | [4] | [5] | [6] | [7] | [8] | [10]

CC(C)(CO)COC(=O)C(C)(C)CO
inactive: [1] | [2] | [3] | [4] | [5] | [6] | [7] | [11] | [9] | [12]

C=C(C)C(=O)OCC(O)COc1ccc(C(C)(C)c2ccc(OCC(O)COC(=O)C(=C)C)cc2)cc1 (configuration not stated)
inactive: [2] | [3] | [4] | [7] | [11] | [13]
active: [1] 130 µM | [5] 26.5 µM | [6] 17.8 µM | [10] 7.32 µM | [12] 6.93 µM

CC(=O)c1ccc(S(=O)(=O)NC(=O)NC2CCCCC2)cc1
inactive: [1] | [2] | [3] | [4] | [5] | [6] | [7] | [8] | [14] | [10] | [12] | [13]

CCCSSCCC
inactive: [1] | [2] | [3] | [4] | [5] | [6] | [7] | [11] | [14] | [13]

CCOC(=O)OC(=O)OCC
inactive: [1] | [2] | [3] | [4] | [5] | [6] | [7] | [8] | [11] | [12] | [13]

CC1CC(=O)CC(C)(C)C1 (configuration not stated)
inactive: [1] | [2] | [3] | [4] | [5] | [6] | [7] | [11] | [12] | [13]

COC(=O)[C@H](Cc1ccccc1)NC(=O)[C@@H](N)CC(=O)O (H-Asp-Phe-OMe)
inactive: [1] | [2] | [3] | [4] | [5] | [6] | [7] | [11] | [9] | [14] | [10] | [12] | [13]

[Cl][Sc]([Cl])[Cl]
inactive: [1] | [2] | [3] | [4] | [5] | [6] | [7] | [8] | [14] | [12] | [13]

C=Cc1ccc(OC(C)=O)cc1
inactive: [1] | [2] | [3] | [4] | [7] | [11] | [9] | [10] | [12]
active: [5] 6.87 µM | [6] 55.4 µM
